Inconclusive results are not listed. The source made the active and inactive calls. Unless noted, calls come from the whole dose curve; as a rule, active = well fitted curve in either direction with a large enough effect (not every such curve was filed as active); inconclusive = small, poorly fitted or top-dose-only effect, or another doubt; inactive = flat fitted curve, though single readings scatter.
How the values were obtained:
[1] = AP1 Signaling Pathway (AID 357); conditions: ME-180 AP-1-bla reporter, EGF-induced, beta-lactamase ratio, 5 h; at 17.2 µM (top of the series) unless noted;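 note: ME-180 reporter cells stimulated with EGF at its EC50 level; % is set by controls: 0 for no effect and ±100 for the full control effect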
In short: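 AP-1-bla ME-180 cells, Opti-MEM + 0.5% dialyzed FBS, plated overnight 37 °C. Cpd titration + EC50 EGF, 5 h 37 °C. CCF4 2.5 h RT; ex 405, em 460/530 ratio → %activity, AC50.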

[2] = NFAT Signaling Pathway (AID 444); conditions: Jurkat NFAT-bla M1, carbachol, beta-lactamase ratio, 5 h; at 17.2 µM (top of the series) unless noted;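 note: carbachol stimulus at about its EC50 of 1 µM final; % is set by controls: 0 for no effect and ±100 for the full control effect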
In short: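 Jurkat cells carrying an NFAT-driven β-lactamase reporter and co-transfected muscarinic M1 receptor were treated with compound plus carbachol (1 uM final, an EC50 level) for 5 h at 37 °C. CCF4 loading followed for 1 h at RT; 460/530 nm ratio gave %activity.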

[3] = Stat Signaling Pathway (AID 446); conditions: ME-180 SIE beta-lactamase reporter, IL-6 stimulated, 5 h; at 17.2 µM (top of the series) unless noted;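 note: ME-180 cervical cancer cells given 40 pM IL-6 alongside compound; SIE-controlled beta-lactamase reporter measured as 460/530 nm FRET emission ratio; % is set by controls: 0 for no effect and ±100 for the full control effect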
In short: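 Reporter line: ME-180 cervical carcinoma, SIE-beta-lactamase. Treatment: compound with 40 pM IL-6, 5 hrs, 37 C, in low-serum OPTI-MEM with 10 mM HEPES pH 7.3. Detection: 460/530 nm fluorescence.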

[4] = biological target: Cytochrome P450 1A2 (Homo sapiens) (UniProt P05177); assay: p450-cyp1a2 (AID 410; calls by dose curve; note: potency is the fitted concentration of half-maximal effect;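 for activity change, negative = inhibition: -100% = full effect of reference inhibitor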)
In short: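 20nM CYP1A2 with 100uM Luciferin-ME (at Km) in 100mM KPO4; compound preincubated 10 min, NADPH regeneration added, 60 min at room temperature. Luciferin quantified by luminescence after detection reagent; normalized to 57 uM furafylline.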

[5] = biological target: Mitogen-activated protein kinase 10 (Mus musculus) (UniProt Q61831); assay: JNK3 AlphaScreen Assay (AID 530);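 note: kinase came from lysate of stimulated human HepG2 cells; signal reports phosphorylation of biotinylated GST-cJun 1-79 at Ser73 with 10 µM ATP; % is set by controls: 0 for no effect and ±100 for the full control effect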
In short: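 Inhibitors reduce antibody binding to phosphorylated biotin-cJun, lowering AlphaScreen luminescence. Lysates from HepG2 cells pre-activated by IL-1beta plus TNF-alpha supplied JNK3; compounds were titrated.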

[6] = biological target: 3',5'-cyclic-AMP phosphodiesterase 4B (Homo sapiens) (UniProt Q07343); assay: qHTS Assay for Inhibitors of PDE-IV (AID 607; active = well fitted activation curve with a large enough effect in the main read-out, with a control signal flat, not every such curve was filed as active; note: % of control where 0% means no effect)
In short: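 Cell-based read-out of cAMP via a modified cyclic nucleotide-gated channel and membrane potential dye (535/590 nm) in HEK293 cells expressing PDE4 endogenously. Compounds tested up to 22.9 uM final; 100 uM RO 20-1724 reference.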

[7] = biological target: Glucocorticoid receptor (Homo sapiens) (UniProt P04150); assay: GR-GFP Redistribution (AID 450;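 active = compounds whose dose series gives a full or clear partial fitted curve of increased nuclear translocation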; note: potency is the fitted concentration of half-maximal effect)
[8] = biological target: Glucocorticoid receptor (Homo sapiens) (UniProt P04150); assay: GR-EFC Redistribution (AID 451; calls by dose curve; note: potency is the fitted concentration of half-maximal effect); conditions: CHO-K1 GR-EFC translocation, beta-gal luminescence, 2 h
In short: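 CHO-K1 cells stably expressing nuclear-localized β-gal enzyme acceptor and GR fused C-terminally to the enzyme donor fragment; ligand-driven nuclear translocation restores β-gal by complementation. Compounds titrated up to 46 uM final, 2 h at 37 °C; luminescence read.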

[9] = biological target: Cytochrome P450 2C9 (Homo sapiens) (UniProt P11712); assay: qHTS Assay for Inhibitors and Substrates of Cytochrome P450 2C9 (AID 883; active = well fitted curve in the direction sought with a large enough effect; an effect the other way counts as inactive or inconclusive; note: nearly all actives have a fitted effect of over 60% in size; note: potency is the fitted concentration of half-maximal effect)
In short: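 Human CYP2C9 (10nM) hydroxylated Luciferin-H (100uM, at its KM) to luciferin in 25mM KPO4. Compound was preincubated 10 min at 37C, then NADPH regeneration started a 60 min reaction at 37C. Luminescence was read after detection reagent, normalized to 57uM sulphaphenazole.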

[10] = biological target: Cytochrome P450 2D6 (Homo sapiens) (UniProt P10635); assay: qHTS Assay for Inhibitors and Substrates of Cytochrome P450 2D6 (AID 891; active = well fitted curve in the direction sought with a large enough effect; an effect the other way counts as inactive or inconclusive; note: nearly all actives have a fitted effect of over 60% in size; note: potency is the fitted concentration of half-maximal effect)
In short: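 Human CYP2D6 (5 nM) with 30 uM Luciferin-ME EGE (at Km) in 100 mM KPO4, compound preincubated 10 min, then NADPH regeneration system for 60 min at room temperature. Luciferin read by luminescence; normalized to 1.43 uM quinidine.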

[11] = biological target: Cytochrome P450 2C19 (Homo sapiens) (UniProt P33261); assay: qHTS Assay for Inhibitors and Substrates of Cytochrome P450 2C19 (AID 899; active = well fitted curve in the direction sought with a large enough effect; an effect the other way counts as inactive or inconclusive; note: % is set by controls: 0 for no effect and ±100 for the full control effect; nearly all actives have a fitted effect of over 60% in size)
In short: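 Human CYP2C19 (5nM) with Luciferin-H EGE at 10uM (its KM) in 50mM KPO4 was preincubated with compound for 10 min at 37C. NADPH regeneration started a 60 min 37C reaction. Luciferin was read by luminescence, normalized to 57uM ketoconazole.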

[12] = biological target: Guanine nucleotide-binding protein G(i) subunit alpha-1 (Homo sapiens) (UniProt P63096); assay: qHTS Assay for Inhibitors of RGS12 GoLoco Motif Activity (Green Fluorophore) (AID 879; active = well fitted curve in the direction sought with a large enough effect; an effect the other way counts as inactive or inconclusive;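 note: 0% = labeled peptide with Gαi1 and full inhibition = labeled peptide alone without protein; negative values mean loss of peptide binding seen as reduced polarization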)
In short: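 Fluorescence polarization assay: 50 nM Gαi1 with 10 nM FITC-labeled RGS12 GoLoco peptide in 10 mM Tris pH 7.5, 150 mM NaCl, 0.1 mM GDP, 0.05% NP40, 10 min at room temperature with compound.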

[13] = qHTS Assay for Identification of Small Molecule Agonists for Thrombopoietin (TPO) Signaling Pathway (AID 917; active = well fitted curve in the direction sought with a large enough effect; an effect the other way counts as inactive or inconclusive; note: % is set by controls: 0 for no effect and ±100 for the full control effect)
In short: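 We measured Glycoprotein IIb promoter–luciferase output in IL-3-starved Ba/F3 murine cells expressing the human TPO receptor after 24 hrs at 37 C with compounds and 26 pM TPO.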

[14] = biological target: Pyruvate kinase (Leishmania mexicana) (UniProt Q27686); assay: qHTS Validation Assay for Inhibitors of Leishmania Mexicana Pyruvate Kinase (AID 945; active = well fitted curve in the direction sought with a large enough effect; an effect the other way counts as inactive or inconclusive;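 note: 0% = DMSO only neutral control wells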)
In short: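 Compounds are tested as eight-point concentration series. Reactions contain 0.2 nM LmPYK E451W, 0.5 mM PEP, 0.1 mM ADP, 7 mM MgCl2 and 50 mM KCl at pH 7.2, run 1 h at room temperature, then read by PKLight luminescence.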

[15] = biological target: Pyruvate kinase PKM (Homo sapiens) (UniProt P14618); assay: qHTS Assay for Activators of Human Muscle Pyruvate Kinase (AID 954; active = well fitted curve in the direction sought with a large enough effect, not every such curve was filed as active;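 note: 0% = uninhibited enzyme and -100% = no enzyme or full thiadiazolimine inhibition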)
In short: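 Human PKM2 activity is measured as ATP generation, detected by luciferase-coupled luminescence. The enzyme (0.1 nM) acts on 0.5 mM PEP and 0.1 mM ADP for 1 h at ambient temperature; data are normalized to uninhibited and full-inhibition wells.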

[16] = biological target: Alpha-galactosidase A (Homo sapiens) (UniProt P06280); assay: Counterscreen for Glucocerebrosidase Inhibitors: qHTS Assay for Human alpha-Galactosidase at pH 4.5 (AID 992; active = well fitted curve in the direction sought with a large enough effect; an effect the other way counts as inactive or inconclusive; note: 0% is about no effect)
In short: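 Quantitative HTS: compounds tested from 0.7 nM up to 77 uM against 2 nM enzyme with 80 uM 4-MU alpha-D-galactopyranoside. The 20 min room-temperature reaction is stopped with 1M NaOH/1M glycine, pH 10.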

[17] = biological target: alpha-glucosidase (Oryza sativa, rice) (UniProt Q653V4); assay: Counterscreen for Glucocerebrosidase Inhibitors: qHTS Assay for Rice alpha-Glucosidase at pH 5.0 (AID 997; active = well fitted curve in the direction sought with a large enough effect; an effect the other way counts as inactive or inconclusive;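 note: 0% = full activity with enzyme and -100% = basal without enzyme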)
In short: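 Rice alpha-glucosidase (4 nM final) with 400 uM 4-methylumbelliferyl-alpha-D-glucopyranoside in citrate buffer pH 5.0, 20 min at room temperature, stopped at pH 10; fluorescence 365/440 nm, compounds 0.7 nM–77 uM, AC50 from Hill fits.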

Chain of Cytochrome P450 2C9 (Homo sapiens) (P11712 whole entry, looked up): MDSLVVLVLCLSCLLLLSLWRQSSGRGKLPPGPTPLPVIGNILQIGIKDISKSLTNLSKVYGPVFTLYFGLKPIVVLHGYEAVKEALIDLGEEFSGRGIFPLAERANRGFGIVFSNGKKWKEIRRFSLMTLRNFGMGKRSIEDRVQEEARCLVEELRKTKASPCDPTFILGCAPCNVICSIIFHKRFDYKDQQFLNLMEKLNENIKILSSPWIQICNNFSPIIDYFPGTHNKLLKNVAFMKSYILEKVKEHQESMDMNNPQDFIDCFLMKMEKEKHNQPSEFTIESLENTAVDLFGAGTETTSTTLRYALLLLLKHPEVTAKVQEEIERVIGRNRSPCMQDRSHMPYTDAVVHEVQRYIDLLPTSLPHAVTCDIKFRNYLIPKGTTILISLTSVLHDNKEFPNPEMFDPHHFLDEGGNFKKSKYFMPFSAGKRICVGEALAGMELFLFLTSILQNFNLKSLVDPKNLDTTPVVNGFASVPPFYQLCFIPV
Chain of Cytochrome P450 1A2 (Homo sapiens) (P05177 whole entry, looked up): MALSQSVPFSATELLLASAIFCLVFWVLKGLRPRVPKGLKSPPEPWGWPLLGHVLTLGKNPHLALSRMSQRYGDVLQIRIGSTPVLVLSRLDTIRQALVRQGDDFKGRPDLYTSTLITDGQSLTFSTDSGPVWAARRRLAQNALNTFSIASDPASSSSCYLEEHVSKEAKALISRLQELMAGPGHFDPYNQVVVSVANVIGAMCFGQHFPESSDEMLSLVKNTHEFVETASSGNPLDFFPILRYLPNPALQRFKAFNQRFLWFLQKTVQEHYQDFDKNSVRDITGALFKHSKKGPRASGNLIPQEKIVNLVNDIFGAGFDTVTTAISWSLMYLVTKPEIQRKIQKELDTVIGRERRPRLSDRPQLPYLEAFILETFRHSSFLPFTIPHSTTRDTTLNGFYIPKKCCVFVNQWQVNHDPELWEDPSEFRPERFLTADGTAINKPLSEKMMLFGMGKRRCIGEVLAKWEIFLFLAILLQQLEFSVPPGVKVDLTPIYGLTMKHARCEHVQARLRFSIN
Chain of Glucocorticoid receptor (Homo sapiens) (P04150 whole entry, looked up, the tested form may be a part): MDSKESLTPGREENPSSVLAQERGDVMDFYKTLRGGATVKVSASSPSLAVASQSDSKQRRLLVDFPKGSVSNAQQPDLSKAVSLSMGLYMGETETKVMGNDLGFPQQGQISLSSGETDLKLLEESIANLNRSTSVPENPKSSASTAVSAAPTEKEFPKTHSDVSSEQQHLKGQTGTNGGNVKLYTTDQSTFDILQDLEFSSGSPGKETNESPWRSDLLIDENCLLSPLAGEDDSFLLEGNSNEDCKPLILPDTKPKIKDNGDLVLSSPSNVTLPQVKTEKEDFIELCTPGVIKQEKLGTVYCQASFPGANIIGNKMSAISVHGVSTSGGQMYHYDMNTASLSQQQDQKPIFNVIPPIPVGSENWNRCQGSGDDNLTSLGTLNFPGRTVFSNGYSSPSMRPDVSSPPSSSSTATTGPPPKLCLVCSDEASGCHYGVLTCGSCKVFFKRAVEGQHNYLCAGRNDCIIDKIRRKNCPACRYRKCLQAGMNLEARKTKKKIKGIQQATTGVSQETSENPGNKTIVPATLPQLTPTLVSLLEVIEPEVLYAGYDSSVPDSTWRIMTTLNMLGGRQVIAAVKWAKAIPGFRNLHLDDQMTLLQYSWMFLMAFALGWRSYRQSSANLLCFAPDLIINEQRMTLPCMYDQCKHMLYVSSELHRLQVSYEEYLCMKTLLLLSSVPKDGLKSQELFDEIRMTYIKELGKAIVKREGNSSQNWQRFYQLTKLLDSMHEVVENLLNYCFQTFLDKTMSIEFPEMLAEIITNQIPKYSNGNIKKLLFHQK
Chain of 3',5'-cyclic-AMP phosphodiesterase 4B (Homo sapiens) (Q07343 whole entry, looked up): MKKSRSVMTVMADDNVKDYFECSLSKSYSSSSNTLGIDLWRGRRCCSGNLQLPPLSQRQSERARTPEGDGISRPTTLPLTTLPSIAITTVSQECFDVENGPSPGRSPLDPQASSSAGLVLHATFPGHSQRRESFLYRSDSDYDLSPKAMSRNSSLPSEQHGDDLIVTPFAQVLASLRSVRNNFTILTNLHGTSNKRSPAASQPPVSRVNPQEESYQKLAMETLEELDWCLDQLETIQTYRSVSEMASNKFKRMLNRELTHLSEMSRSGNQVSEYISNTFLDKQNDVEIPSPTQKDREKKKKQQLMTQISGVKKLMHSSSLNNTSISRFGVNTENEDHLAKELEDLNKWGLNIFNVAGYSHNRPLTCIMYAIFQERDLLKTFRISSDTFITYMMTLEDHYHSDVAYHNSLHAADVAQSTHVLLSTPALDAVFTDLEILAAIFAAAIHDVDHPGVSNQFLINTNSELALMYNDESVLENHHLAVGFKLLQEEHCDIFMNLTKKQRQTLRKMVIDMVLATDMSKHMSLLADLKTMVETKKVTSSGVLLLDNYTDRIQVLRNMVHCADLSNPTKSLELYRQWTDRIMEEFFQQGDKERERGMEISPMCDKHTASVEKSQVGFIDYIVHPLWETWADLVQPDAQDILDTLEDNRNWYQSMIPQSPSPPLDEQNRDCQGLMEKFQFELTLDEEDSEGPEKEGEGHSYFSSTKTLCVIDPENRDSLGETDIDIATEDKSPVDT
Chain of Cytochrome P450 2D6 (Homo sapiens) (P10635 whole entry, looked up): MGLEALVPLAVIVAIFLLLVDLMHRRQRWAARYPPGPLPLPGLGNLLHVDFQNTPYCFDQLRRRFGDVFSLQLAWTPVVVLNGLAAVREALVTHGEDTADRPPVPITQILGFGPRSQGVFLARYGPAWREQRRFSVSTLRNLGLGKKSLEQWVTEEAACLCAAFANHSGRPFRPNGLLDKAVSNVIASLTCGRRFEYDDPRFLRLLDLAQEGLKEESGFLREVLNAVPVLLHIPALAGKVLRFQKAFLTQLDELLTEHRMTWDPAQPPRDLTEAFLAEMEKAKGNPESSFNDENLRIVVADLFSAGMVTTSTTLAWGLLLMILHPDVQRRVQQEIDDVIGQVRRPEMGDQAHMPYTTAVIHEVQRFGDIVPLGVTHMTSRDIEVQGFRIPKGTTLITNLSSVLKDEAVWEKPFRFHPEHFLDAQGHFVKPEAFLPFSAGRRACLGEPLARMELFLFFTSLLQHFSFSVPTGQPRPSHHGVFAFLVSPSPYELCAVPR
Chain of Cytochrome P450 2C19 (Homo sapiens) (P33261 whole entry, looked up): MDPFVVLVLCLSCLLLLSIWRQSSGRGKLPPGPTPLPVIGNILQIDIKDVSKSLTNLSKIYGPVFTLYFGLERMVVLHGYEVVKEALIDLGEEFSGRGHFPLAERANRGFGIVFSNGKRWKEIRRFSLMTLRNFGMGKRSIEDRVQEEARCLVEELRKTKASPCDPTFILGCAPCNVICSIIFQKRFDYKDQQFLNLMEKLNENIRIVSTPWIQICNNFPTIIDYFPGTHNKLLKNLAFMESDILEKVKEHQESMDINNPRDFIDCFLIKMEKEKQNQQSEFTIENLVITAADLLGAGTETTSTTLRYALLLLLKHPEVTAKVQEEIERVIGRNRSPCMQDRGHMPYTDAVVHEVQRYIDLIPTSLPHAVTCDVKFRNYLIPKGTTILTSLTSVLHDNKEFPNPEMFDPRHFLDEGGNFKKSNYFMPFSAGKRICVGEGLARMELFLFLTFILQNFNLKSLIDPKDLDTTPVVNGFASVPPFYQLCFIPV
Chain of Pyruvate kinase (Leishmania mexicana) (Q27686 2-499 E452W): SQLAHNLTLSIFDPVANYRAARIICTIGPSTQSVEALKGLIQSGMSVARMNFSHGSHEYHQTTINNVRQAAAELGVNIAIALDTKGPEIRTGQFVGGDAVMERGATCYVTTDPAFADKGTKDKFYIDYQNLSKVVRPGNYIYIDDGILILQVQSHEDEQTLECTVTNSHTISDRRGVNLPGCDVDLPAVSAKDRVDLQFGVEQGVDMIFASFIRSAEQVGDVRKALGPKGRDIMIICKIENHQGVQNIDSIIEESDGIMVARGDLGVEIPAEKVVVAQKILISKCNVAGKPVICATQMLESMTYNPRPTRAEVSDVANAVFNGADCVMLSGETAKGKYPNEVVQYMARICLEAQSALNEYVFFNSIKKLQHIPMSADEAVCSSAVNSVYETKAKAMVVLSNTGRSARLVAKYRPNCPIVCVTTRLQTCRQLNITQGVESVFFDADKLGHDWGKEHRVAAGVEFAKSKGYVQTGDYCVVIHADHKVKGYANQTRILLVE
Chain of Pyruvate kinase PKM (Homo sapiens) (P14618 whole entry, looked up): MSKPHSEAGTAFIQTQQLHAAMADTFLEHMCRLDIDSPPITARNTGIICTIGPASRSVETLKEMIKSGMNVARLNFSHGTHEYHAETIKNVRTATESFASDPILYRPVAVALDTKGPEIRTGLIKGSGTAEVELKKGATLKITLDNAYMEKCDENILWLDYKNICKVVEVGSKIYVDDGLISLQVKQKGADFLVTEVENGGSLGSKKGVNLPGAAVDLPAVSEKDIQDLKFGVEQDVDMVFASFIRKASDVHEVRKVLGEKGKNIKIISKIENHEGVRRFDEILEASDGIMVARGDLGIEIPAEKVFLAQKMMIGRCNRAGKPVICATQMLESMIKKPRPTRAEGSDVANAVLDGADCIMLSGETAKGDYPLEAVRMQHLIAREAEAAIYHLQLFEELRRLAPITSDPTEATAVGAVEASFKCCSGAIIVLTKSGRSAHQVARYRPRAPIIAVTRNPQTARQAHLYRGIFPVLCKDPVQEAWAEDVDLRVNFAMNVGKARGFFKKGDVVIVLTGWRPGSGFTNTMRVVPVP
Chain of Guanine nucleotide-binding protein G(i) subunit alpha-1 (Homo sapiens) (P63096 whole entry, looked up): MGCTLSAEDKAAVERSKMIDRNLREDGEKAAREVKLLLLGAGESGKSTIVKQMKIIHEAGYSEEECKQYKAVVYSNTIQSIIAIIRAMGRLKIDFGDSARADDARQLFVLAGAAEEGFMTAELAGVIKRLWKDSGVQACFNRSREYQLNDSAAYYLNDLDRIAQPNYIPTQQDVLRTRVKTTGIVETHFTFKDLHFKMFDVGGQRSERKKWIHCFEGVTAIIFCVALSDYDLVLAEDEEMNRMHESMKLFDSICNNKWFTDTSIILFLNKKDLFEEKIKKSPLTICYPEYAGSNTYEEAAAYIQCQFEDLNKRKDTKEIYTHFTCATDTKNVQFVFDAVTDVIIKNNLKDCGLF

COC(=O)c1ccc(-c2sc3nc(N4CCOCC4)c4c(c3c2N)CC(C)(C)OC4)o1
inactive: activity change, negative = inhibition [1] -12.7% | activity change, negative = inhibition [2] -1.53% | activity, negative = inhibition [3] 5.68%

N#Cc1ccc(OC(=O)c2ccc(N=C(N)N)cc2)cc1
inactive: activity change, negative = inhibition [1] -0.971% [at 7.69 µM] | activity, negative = inhibition [3] -5.61% [at 7.69 µM] | activity change, negative = inhibition [5] 1.07% [at 11.4 µM] | Potency [6]
active: Potency [4] 2.51 µM

OC[C@@H]1O[C@@H](n2cnc3c(NCCc4ccccc4)ncnc32)[C@@H](O)[C@H]1O
inactive: activity change, negative = inhibition [1] -4.22% [at 38 µM] | Potency [4] | activity, negative = inhibition [3] 0.109% [at 38 µM] | Potency [7] > 46 µM | Potency [8] > 46 µM | Potency [5] | Potency [6] | Potency [9] | Potency [10] | Potency [11]

C=CCNc1nc(C2(C)CC3(CC(C)(C)OC3=O)C(=O)O2)cs1 (stereo not given)
inactive: activity change, negative = inhibition [1] -3.51% | activity change, negative = inhibition [2] -7.31% | activity, negative = inhibition [3] -18.1%

CCCCCCCCCCCCCCCCCCOC[C@@H](COP(=O)([O-])OCC[N+](C)(C)C)OC
inactive: activity change, negative = inhibition [1] 29% [at 38 µM] | Potency [4] | activity, negative = inhibition [3] 4.35% [at 38 µM] | Potency [7] > 46 µM | Potency [8] > 46 µM | Potency [5] | Potency [6] | outcome [12] | Potency [13] | Potency [14] | outcome [15] | outcome [16] | outcome [17]

CO[C@H]1C[C@@H]2CC[C@@H](C)[C@@](O)(O2)C(=O)C(=O)N2CCCC[C@H]2C(=O)O[C@H]([C@H](C)C[C@@H]2CC[C@@H](O)[C@H](OC)C2)CC(=O)[C@H](C)C=C(C)[C@@H](O)[C@@H](OC)C(=O)[C@H](C)C[C@H](C)C=CC=CC=C1C
inactive: activity change, negative = inhibition [1] 6.13% | activity change, negative = inhibition [2] 24.7% | activity, negative = inhibition [3] -28.8%

CCN1CCC[C@@H]1CNC(=O)c1c(OC)ccc(I)c1O
active: Potency [4] 15.8 µM | Potency [10] 0.199 µM
inactive: activity change, negative = inhibition [1] -2.43% [at 38 µM] | activity, negative = inhibition [3] -4.45% [at 38 µM] | Potency [7] > 46 µM | Potency [8] > 46 µM | Potency [5] | Potency [6] | Potency [9] | Potency [11]

Cc1cc(Cc2cc(Cc3cc(C)cc(C(C)(C)C)c3O)c(C)cc2C)c(O)c(C(C)(C)C)c1
inactive: activity change, negative = inhibition [1] -2.73% [at 7.69 µM] | activity change, negative = inhibition [4] -17.2% [at 2.29 µM] | activity, negative = inhibition [3] -3.85% [at 7.69 µM] | Potency [7] > 46 µM | Potency [8] > 9.22 µM | activity change, negative = inhibition [5] -4.33% [at 11.4 µM] | Potency [6]
active: Potency [9] 3.16 µM

From PubChem BioAssay (NCATS)
